# Measured values: PubChem BioAssay (EPA / NIEHS)
# Activity calls are given as the source filed them. Rule for the calls: active = hit-call score of the fitted dose curve at least 0.9, where 1 is the maximum; inactive = score below 0.9.
# Experiments:
# [1] = biological target: Bile acid receptor (Homo sapiens) (UniProt Q96RI1); experiment: ATG_IR1_CIS: Attagene CIS-FACTORIAL HepG2 Assay for human Nuclear Receptor Subfamily 1 Group H Member 4 (NR1H4), IR1 submotif (AID 2282946); settings: IR1 reporter transcription, actives raise or lower the signal
# Procedure, shortened: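 Transient MRTU transfection, HepG2; 24 h dosing; RNA → RT-PCR → 6-FAM primer extension → HpaI digest → capillary electrophoresis fluorescence. Gain/loss of signal fitted relative to DMSO.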
# [2] = ATG_GRE_CIS: Attagene CIS-FACTORIAL HepG2 Assay for human Glucocorticoid Response Elements (GRE) (AID 2282947); settings: HepG2 GRE cis-reporter, Attagene multiplex mRNA; actives raise or lower the signal
# Procedure, shortened: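 HepG2 cells transiently transfected with multiple cis-promoter reporter units measure endogenous TF activity; 24 h compound exposure. Reporter mRNA quantified by RT-PCR, FAM labelling, HpaI digestion and capillary electrophoresis; bidirectional fit vs DMSO baseline.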
# [3] = ATG_ISRE_CIS: Attagene CIS-FACTORIAL HepG2 Assay for human Interferon Regulatory Factor 1 (IRF1) binding to an Interferon-Stimulated Response Element (ISRE) (AID 2282948); settings: HepG2 ISRE cis-reporter (Attagene), mRNA transcription readout; actives raise or lower the signal
# Procedure, shortened: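 Quantitation relies on labelled RT-PCR fragments separated by capillary electrophoresis. Human HepG2 cells bearing cis-promoter reporter constructs were treated 24 h; DMSO served as baseline for bidirectional fitting.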
# [4] = ATG_M_32_CIS: Attagene CIS-FACTORIAL HepG2 Assay for M32 Transcription Factor (Internal Marker) (AID 2282949); settings: HepG2 Attagene cis-factorial M32 reporter, mRNA; actives raise or lower the signal;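 note: background control marker of the multiplexed CIS panel rather than a real target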
# Procedure, shortened: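 Following 24 h chemical exposure of HepG2 cells transiently expressing cis-promoter reporter constructs, reporter transcript levels were determined by RT-PCR with fluorescent labelling and capillary electrophoresis, then fitted bidirectionally against DMSO.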
# [5] = ATG_M_06_CIS: Attagene CIS-FACTORIAL HepG2 Assay for M06 Transcription Factor (Internal Marker) (AID 2282950); settings: HepG2 Attagene CIS-FACTORIAL M06 internal marker reporter; actives raise or lower the signal
# Procedure, shortened: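 Steps: transfect HepG2 with multiplexed cis-element reporter constructs; dose chemical 24 h; extract RNA with DNase treatment; reverse-transcribe, PCR-amplify, 6-FAM label, HpaI digest; separate fragments by capillary electrophoresis. Activity fitted both directions versus DMSO.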
# [6] = biological target: Hypoxia-inducible factor 1-alpha (Homo sapiens) (UniProt Q16665); experiment: ATG_HIF1a_CIS: Attagene CIS-FACTORIAL HepG2 Assay for human Hypoxia Inducible Factor 1 (HIF1A) (AID 2282951); settings: HepG2 Attagene cis-factorial HIF1a reporter transcription; actives raise or lower the signal
# Procedure, shortened: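 RT-PCR/capillary electrophoresis fluorescence readout of reporter transcripts from endogenous-TF-driven cis elements in transfected HepG2 cells, 24 h exposure; activity fitted in both directions against DMSO controls.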
# [7] = biological target: Hepatocyte nuclear factor 6 (Homo sapiens) (UniProt Q9UBC0); experiment: ATG_HNF6_CIS: Attagene CIS-FACTORIAL HepG2 Assay for human Hepatocyte Nuclear Factor 6 (HNF6) (AID 2282952); settings: HepG2 Attagene cis-factorial HNF6 reporter transcription; actives raise or lower the signal
# Procedure, shortened: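 Multiplexed mRNA reporter assay in transfected HepG2; 24 h dosing; RT-PCR plus capillary electrophoresis fluorescence; DMSO-referenced bidirectional curve fitting.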
# [8] = biological target: Heat shock factor protein 1 (Homo sapiens) (UniProt Q00613); experiment: ATG_HSE_CIS: Attagene CIS-FACTORIAL HepG2 Assay for human Heat Shock Transcription Factor 1 (HSE) (AID 2282953); settings: HepG2 HSE cis-reporter, Attagene RNA transcription; actives raise or lower the signal
# Procedure, shortened: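 Cells were transfected with cis-element-driven reporter constructs, dosed for 24 h, then total RNA was reverse-transcribed and reporter cDNA amplified, FAM-labelled and digested with HpaI. Fragments were resolved by capillary electrophoresis; gain or loss was fitted against DMSO.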
# [9] = ATG_MRE_CIS: Attagene CIS-FACTORIAL HepG2 Assay for human Metal Responsive Element (MRE) (AID 2282954); settings: HepG2 MRE cis-reporter transcription, Attagene multiplex; actives raise or lower the signal
# Procedure, shortened: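 HepG2 cells transiently transfected with multiple cis-element reporter units measure endogenous MTF1-driven transcription. After 24 h compound exposure, reporter mRNA is quantified by RT-PCR with 6-FAM labelling, HpaI digestion and capillary electrophoresis; bidirectional fits versus DMSO.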
# [10] = ATG_PBREM_CIS: Attagene CIS-FACTORIAL HepG2 Assay for human Phenobarbital-responsive Enhancer Module (PBREM) (AID 2282955); settings: HepG2 PBREM cis-reporter, Attagene multiplexed transcription; actives raise or lower the signal
# Procedure, shortened: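 Reporter mRNA read by RT-PCR, 6-FAM primer extension, HpaI digestion and capillary electrophoresis. Transfected HepG2 cells, 24 h compound exposure. Gain or loss of signal fitted bidirectionally relative to DMSO baseline.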
# [11] = biological target: Paired box protein Pax-6 (Homo sapiens) (UniProt P26367); experiment: ATG_Pax6_CIS: Attagene CIS-FACTORIAL HepG2 Assay for human Paired Box 6 (PAX6) (AID 2282956); settings: HepG2 CIS-FACTORIAL PAX6 reporter transcription, RNA readout; actives raise or lower the signal
# Procedure, shortened: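 After twenty-four hours of chemical exposure, transfected HepG2 cells are harvested for RNA. Cis-promoter reporter transcripts are amplified, fluorescently labelled and sized by capillary electrophoresis, with gain and loss of signal scored against DMSO.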
# [12] = ATG_PXRE_CIS: Attagene CIS-FACTORIAL HepG2 Assay for human Pregnane X Receptor Element (PXRE) (AID 2282957); settings: HepG2 Attagene CIS-FACTORIAL PXRE reporter, mRNA; actives raise or lower the signal
# Procedure, shortened: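 Cells: HepG2, transiently transfected reporter units under cis promoter control. Exposure: 24 h. Detection: reporter mRNA via RT-PCR/CE fluorescence; bidirectional fitting, DMSO-referenced.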
# [13] = ATG_RORE_CIS: Attagene CIS-FACTORIAL HepG2 Assay for human RAR-related Orphan Receptor Element (RORE) (AID 2282959); settings: HepG2 Attagene cis-factorial RORE reporter, mRNA; actives raise or lower the signal
# Procedure, shortened: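 Readout: fluorescent reporter mRNA by RT-PCR plus capillary electrophoresis, 24 h after dosing transfected HepG2 cells. Endogenous transcription factor activity on a cis promoter element is measured. Gain or loss of signal fitted against DMSO.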
# [14] = ATG_Sox_CIS: Attagene CIS-FACTORIAL HepG2 Assay for human SRY-box transcription factor (SOX) (AID 2282960); settings: HepG2 Attagene cis-factorial SOX reporter, mRNA; actives raise or lower the signal
# Procedure, shortened: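 Read-out: fluorescent RT-PCR products of SOX1-linked reporter transcripts resolved by capillary electrophoresis, fitted bidirectionally against DMSO. Transiently transfected HepG2 cells, 24 h after chemical exposure, endogenous transcription factor activity.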
# [15] = biological target: Transcription factor Sp1 (Homo sapiens) (UniProt P08047); experiment: ATG_Sp1_CIS: Attagene CIS-FACTORIAL HepG2 Assay for human Specificity Protein 1 (Sp1) (AID 2282961); settings: HepG2 Sp1 cis-reporter transcription, actives raise or lower the signal
# Procedure, shortened: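 Read-out: fluorescence of 6-FAM-labeled, HpaI-digested RT-PCR products separated by capillary electrophoresis. HepG2 cells carried transfected cis-element reporter units and were exposed to chemicals for 24 h; gain or loss of signal fitted relative to DMSO.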
# [16] = ATG_SREBP_CIS: Attagene CIS-FACTORIAL HepG2 Assay for human Sterol Regulatory Element Binding (SREBP) (AID 2282962); settings: HepG2 Attagene cis-factorial SREBP reporter, mRNA; actives raise or lower the signal
# Procedure, shortened: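 Twenty-four hours after chemical dosing of transfected HepG2 cultures, reporter RNA was converted to cDNA, amplified, end-labelled with 6-FAM and resolved by capillary electrophoresis. Responses were fitted relative to DMSO.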
# [17] = biological target: Signal transducer and activator of transcription 3 (Homo sapiens) (UniProt P40763); experiment: ATG_STAT3_CIS: Attagene CIS-FACTORIAL HepG2 Assay for human Signal Transducer and Activator of Transcription 3 (STAT3) (AID 2282963); settings: HepG2, Attagene cis-factorial STAT3 reporter transcription; actives raise or lower the signal
# Procedure, shortened: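 HepG2 cells transiently transfected with cis-element-driven multiple reporter transcription units; after 24 h chemical exposure, reporter mRNA measured by RT-PCR, 6-FAM primer-extension labelling, HpaI digestion and capillary electrophoresis. Bidirectional fitting versus DMSO baseline.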
# [18] = ATG_TA_CIS: Attagene CIS-FACTORIAL HepG2 Assay for human TA Basal Promoter (AID 2282964); settings: HepG2 Attagene CIS-factorial TA basal promoter reporter; actives raise or lower the signal
# Procedure, shortened: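 Steps: transfect HepG2 with MRTUs; dose 24 h; isolate RNA, DNase-treat, reverse-transcribe; PCR and FAM-label reporter cDNA; digest with HpaI 2h at 37 C; run capillary electrophoresis. Activity fitted both directions against DMSO.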
# [19] = ATG_TCF_b_cat_CIS: Attagene CIS-FACTORIAL HepG2 Assay for human T-Cell-Factor with beta-catenin (TCF/b-cat) (AID 2282965); settings: HepG2 TCF/beta-catenin cis-reporter transcription, actives raise or lower the signal
# Procedure, shortened: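 HepG2 cells transiently transfected with multiple cis-promoter-regulated reporter transcription units, so endogenous transcription factor activity is measured. Reporter mRNA read 24 hours after dosing by RT-PCR, fluorescent labelling and capillary electrophoresis; bidirectional fitting against DMSO.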
# [20] = ATG_PPRE_CIS: Attagene CIS-FACTORIAL HepG2 Assay for human Peroxisome Proliferator-activated Response Element (PPRE) (AID 2282958); settings: HepG2 PPRE cis-element reporter, Attagene transcription factor profiling; actives raise or lower the signal
# Procedure, shortened: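 Read-out: fluorescent reporter mRNA fragments resolved by capillary electrophoresis after RT-PCR. HepG2 cells carried transiently transfected PPRE-driven cis reporter constructs and were dosed for 24 h; gain or loss of signal fitted relative to DMSO.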
# Sequence of Paired box protein Pax-6 (Homo sapiens) (P26367 whole entry, looked up): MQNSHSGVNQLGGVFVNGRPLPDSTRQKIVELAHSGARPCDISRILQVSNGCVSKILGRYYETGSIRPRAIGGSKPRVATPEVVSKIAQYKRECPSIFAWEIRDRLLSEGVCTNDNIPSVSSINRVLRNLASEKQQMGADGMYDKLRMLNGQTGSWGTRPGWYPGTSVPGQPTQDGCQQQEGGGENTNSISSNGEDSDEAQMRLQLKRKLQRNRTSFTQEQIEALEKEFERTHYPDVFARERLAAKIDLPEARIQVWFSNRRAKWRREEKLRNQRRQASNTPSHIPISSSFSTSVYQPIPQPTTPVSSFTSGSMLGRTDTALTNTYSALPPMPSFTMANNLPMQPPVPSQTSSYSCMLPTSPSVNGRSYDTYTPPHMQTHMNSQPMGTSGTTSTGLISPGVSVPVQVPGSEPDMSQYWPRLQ
# Sequence of Transcription factor Sp1 (Homo sapiens) (P08047 whole entry, looked up): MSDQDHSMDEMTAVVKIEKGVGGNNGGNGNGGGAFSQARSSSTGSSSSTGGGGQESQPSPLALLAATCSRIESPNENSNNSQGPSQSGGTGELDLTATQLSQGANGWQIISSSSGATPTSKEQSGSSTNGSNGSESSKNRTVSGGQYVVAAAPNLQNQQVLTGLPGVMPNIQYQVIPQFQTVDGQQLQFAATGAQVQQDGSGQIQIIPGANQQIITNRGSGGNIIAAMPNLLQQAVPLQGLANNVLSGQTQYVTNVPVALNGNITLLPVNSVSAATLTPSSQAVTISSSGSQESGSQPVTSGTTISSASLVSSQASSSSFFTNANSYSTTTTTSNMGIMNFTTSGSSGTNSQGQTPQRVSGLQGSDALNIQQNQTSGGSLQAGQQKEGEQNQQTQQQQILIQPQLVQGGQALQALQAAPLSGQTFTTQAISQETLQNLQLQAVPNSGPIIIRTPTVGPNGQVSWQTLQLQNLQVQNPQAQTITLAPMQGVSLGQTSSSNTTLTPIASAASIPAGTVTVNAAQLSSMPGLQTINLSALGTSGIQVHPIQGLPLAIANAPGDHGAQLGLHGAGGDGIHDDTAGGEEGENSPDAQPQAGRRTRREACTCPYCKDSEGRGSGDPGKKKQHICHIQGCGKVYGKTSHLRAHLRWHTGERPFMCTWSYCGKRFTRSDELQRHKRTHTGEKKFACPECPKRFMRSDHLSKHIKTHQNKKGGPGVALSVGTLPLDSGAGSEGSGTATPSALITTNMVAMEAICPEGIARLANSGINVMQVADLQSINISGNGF
# Sequence of Signal transducer and activator of transcription 3 (Homo sapiens) (P40763 whole entry, looked up): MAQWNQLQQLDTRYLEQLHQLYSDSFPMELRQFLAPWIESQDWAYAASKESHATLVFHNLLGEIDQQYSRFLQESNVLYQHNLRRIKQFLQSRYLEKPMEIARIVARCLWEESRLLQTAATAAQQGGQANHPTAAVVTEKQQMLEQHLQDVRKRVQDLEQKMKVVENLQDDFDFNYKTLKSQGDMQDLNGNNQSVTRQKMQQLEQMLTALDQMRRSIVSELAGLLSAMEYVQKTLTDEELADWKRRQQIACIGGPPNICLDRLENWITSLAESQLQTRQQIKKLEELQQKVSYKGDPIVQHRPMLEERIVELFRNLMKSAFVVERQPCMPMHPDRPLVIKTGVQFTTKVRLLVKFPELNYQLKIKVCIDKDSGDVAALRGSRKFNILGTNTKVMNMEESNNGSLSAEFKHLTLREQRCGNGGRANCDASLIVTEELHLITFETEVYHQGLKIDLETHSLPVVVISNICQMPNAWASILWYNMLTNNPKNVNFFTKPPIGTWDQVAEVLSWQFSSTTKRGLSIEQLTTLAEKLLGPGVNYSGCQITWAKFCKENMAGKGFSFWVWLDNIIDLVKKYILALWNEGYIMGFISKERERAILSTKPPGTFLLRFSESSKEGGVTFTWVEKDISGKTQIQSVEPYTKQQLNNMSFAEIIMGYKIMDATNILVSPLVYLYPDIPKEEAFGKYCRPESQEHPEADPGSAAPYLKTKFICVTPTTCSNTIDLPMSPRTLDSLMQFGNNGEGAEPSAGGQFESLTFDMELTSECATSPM
# Sequence of Hepatocyte nuclear factor 6 (Homo sapiens) (Q9UBC0 whole entry, looked up): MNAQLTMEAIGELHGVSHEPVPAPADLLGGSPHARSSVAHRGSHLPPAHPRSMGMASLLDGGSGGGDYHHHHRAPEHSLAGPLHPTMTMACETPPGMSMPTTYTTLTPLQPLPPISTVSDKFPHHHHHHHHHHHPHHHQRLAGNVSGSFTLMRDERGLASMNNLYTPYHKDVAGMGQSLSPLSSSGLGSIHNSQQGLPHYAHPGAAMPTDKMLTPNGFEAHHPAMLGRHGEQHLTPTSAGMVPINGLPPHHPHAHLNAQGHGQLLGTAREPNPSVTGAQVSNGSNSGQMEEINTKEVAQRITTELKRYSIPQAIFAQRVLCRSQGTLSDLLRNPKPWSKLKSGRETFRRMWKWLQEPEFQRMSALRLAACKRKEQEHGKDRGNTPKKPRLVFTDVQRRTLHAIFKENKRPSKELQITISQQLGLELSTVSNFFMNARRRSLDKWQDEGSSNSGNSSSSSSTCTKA
# Sequence of Hypoxia-inducible factor 1-alpha (Homo sapiens) (Q16665 whole entry, looked up): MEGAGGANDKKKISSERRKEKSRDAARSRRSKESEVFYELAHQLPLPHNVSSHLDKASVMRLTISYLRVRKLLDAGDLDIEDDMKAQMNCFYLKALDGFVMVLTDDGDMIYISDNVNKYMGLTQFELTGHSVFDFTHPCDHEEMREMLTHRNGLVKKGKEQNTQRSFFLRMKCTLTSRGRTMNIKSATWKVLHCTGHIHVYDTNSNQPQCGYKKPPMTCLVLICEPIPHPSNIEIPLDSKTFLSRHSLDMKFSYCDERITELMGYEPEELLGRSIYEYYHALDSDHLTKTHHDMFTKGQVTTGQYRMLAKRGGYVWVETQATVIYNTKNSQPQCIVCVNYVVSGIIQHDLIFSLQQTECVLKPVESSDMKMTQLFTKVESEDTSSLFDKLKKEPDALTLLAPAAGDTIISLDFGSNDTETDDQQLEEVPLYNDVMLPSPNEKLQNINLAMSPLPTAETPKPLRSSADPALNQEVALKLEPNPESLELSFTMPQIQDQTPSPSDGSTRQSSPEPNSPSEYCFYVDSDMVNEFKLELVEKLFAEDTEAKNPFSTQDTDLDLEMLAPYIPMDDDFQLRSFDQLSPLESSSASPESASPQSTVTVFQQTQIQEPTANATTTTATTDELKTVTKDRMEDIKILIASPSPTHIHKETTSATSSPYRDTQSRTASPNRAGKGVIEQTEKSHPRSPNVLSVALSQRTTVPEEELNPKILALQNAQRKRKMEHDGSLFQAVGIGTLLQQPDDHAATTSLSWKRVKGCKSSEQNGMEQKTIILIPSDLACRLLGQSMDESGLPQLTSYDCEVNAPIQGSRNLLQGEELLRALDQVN
# Sequence of Heat shock factor protein 1 (Homo sapiens) (Q00613 whole entry, looked up, the tested form may be a part): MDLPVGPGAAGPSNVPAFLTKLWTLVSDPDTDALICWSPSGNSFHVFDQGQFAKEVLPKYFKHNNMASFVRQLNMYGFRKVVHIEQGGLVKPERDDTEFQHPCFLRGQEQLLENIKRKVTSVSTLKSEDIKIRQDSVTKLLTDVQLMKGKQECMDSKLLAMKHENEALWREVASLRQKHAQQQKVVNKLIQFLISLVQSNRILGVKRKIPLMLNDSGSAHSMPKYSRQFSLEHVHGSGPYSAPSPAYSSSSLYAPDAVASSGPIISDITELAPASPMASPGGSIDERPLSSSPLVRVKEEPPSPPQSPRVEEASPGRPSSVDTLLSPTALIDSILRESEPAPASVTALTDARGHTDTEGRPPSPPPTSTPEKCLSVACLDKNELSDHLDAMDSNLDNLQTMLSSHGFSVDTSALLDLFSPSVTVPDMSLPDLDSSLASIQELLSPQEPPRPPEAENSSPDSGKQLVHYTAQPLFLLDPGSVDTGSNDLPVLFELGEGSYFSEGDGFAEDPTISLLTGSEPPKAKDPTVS
# Sequence of Bile acid receptor (Homo sapiens) (Q96RI1 whole entry, looked up): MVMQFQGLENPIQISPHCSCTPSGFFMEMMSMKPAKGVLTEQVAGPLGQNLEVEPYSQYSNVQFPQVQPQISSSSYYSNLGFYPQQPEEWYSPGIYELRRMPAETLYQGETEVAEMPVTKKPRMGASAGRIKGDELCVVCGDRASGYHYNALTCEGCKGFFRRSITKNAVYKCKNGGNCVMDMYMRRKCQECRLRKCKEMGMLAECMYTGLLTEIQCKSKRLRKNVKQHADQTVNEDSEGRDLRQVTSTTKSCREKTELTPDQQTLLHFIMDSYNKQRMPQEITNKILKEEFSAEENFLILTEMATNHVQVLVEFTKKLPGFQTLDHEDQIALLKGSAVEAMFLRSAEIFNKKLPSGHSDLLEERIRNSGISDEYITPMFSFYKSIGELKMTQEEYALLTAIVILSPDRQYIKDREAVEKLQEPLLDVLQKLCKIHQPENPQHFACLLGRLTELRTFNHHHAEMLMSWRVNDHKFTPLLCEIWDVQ
structure (smiles),measurement,setting,value
Oc1c(Cl)cc(Cl)c(Cl)c1Cc1c(O)c(Cl)cc(Cl)c1Cl,outcome,[1],inactive
same,outcome,[2],inactive
same,AC50,[3],6 µM (active)
same,outcome,[4],inactive
same,outcome,[5],inactive
same,AC50,[6],8.52 µM (active)
same,outcome,[7],inactive
same,AC50,[8],17.1 µM (active)
same,AC50,[9],9.9 µM (active)
same,AC50,[10],1.12 µM (active)
same,AC50,[11],11.1 µM (active)
same,AC50,[12],0.802 µM (active)
same,AC50,[13],2.2 µM (active)
same,outcome,[14],inactive
same,outcome,[15],inactive
same,outcome,[16],inactive
same,outcome,[17],inactive
same,outcome,[18],inactive
same,AC50,[19],11.1 µM (active)
CC(C)(C)OC(=O)c1ccc(O)cc1,outcome,[1],inactive
same,outcome,[2],inactive
same,outcome,[3],inactive
same,outcome,[4],inactive
same,outcome,[5],inactive
same,outcome,[6],inactive
same,outcome,[7],inactive
same,AC50,[8],159 µM (active)
same,AC50,[9],100 µM (active)
same,outcome,[10],inactive
same,outcome,[11],inactive
same,outcome,[12],inactive
same,AC50,[13],72.5 µM (active)
same,outcome,[14],inactive
same,outcome,[15],inactive
same,outcome,[16],inactive
same,outcome,[17],inactive
same,outcome,[18],inactive
same,outcome,[19],inactive
CC(=O)c1c(C)c([N+](=O)[O-])c(C(C)(C)C)c([N+](=O)[O-])c1C,outcome,[1],inactive
same,outcome,[2],inactive
same,outcome,[3],inactive
same,outcome,[4],inactive
same,outcome,[5],inactive
same,outcome,[6],inactive
same,outcome,[7],inactive
same,outcome,[8],inactive
same,AC50,[9],11.5 µM (active)
same,outcome,[10],inactive
same,outcome,[11],inactive
same,AC50,[12],2.28 µM (active)
same,outcome,[20],inactive
same,outcome,[13],inactive
same,outcome,[14],inactive
same,outcome,[15],inactive
same,outcome,[16],inactive
same,outcome,[18],inactive
same,outcome,[19],inactive
CC=CC=CCOC(=O)C(C)C,outcome,[1],inactive
same,outcome,[2],inactive
same,AC50,[3],100 µM (active)
same,outcome,[4],inactive
same,outcome,[5],inactive
same,outcome,[6],inactive
same,outcome,[7],inactive
same,outcome,[8],inactive
same,outcome,[9],inactive
same,outcome,[10],inactive
same,outcome,[11],inactive
same,AC50,[12],25 µM (active)
same,outcome,[20],inactive
same,outcome,[13],inactive
same,outcome,[14],inactive
same,outcome,[15],inactive
same,outcome,[16],inactive
same,outcome,[17],inactive
same,outcome,[18],inactive
same,outcome,[19],inactive
c1ccc(Oc2ccccc2)cc1,outcome,[1],inactive
same,outcome,[2],inactive
same,outcome,[3],inactive
same,outcome,[4],inactive
same,outcome,[5],inactive
same,outcome,[6],inactive
same,outcome,[7],inactive
same,outcome,[8],inactive
same,outcome,[9],inactive
same,outcome,[10],inactive
same,outcome,[11],inactive
same,AC50,[12],25.1 µM (active)
same,outcome,[13],inactive
same,outcome,[14],inactive
same,outcome,[15],inactive
same,outcome,[16],inactive
same,outcome,[17],inactive
same,outcome,[18],inactive
same,outcome,[19],inactive
C1CCOC1,outcome,[1],inactive
same,outcome,[2],inactive
same,outcome,[3],inactive
same,outcome,[4],inactive
same,outcome,[5],inactive
same,outcome,[6],inactive
same,outcome,[7],inactive
same,outcome,[8],inactive
same,outcome,[9],inactive
same,outcome,[10],inactive
same,outcome,[11],inactive
same,outcome,[20],inactive
same,outcome,[14],inactive
same,outcome,[15],inactive
same,outcome,[17],inactive
same,outcome,[18],inactive
same,outcome,[19],inactive
